Screening results deposited in PubChem by several laboratories.
Many of the other results were omitted from the sample, so hits are more common in it than they were.
GIRK2 activator: GIRK2 channel activators by thallium flux; AID 1259324; HEK293 GIRK2/NPY4 cells, thallium flux fluorescence; activation (% efficacy), % for hits at 75 µM; P48051; 34,000 tested, under 10 active;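 active means primary screen hit, no activity in plain HEK293 cells, and in GIRK2-only cells above 5% efficacy rising with concentration; inactive means the rest, including fluorescent compounds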;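 further: efficacy is normalized control-subtracted fluorescence 15 s after thallium addition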
Target sequence (P48051 whole entry, looked up): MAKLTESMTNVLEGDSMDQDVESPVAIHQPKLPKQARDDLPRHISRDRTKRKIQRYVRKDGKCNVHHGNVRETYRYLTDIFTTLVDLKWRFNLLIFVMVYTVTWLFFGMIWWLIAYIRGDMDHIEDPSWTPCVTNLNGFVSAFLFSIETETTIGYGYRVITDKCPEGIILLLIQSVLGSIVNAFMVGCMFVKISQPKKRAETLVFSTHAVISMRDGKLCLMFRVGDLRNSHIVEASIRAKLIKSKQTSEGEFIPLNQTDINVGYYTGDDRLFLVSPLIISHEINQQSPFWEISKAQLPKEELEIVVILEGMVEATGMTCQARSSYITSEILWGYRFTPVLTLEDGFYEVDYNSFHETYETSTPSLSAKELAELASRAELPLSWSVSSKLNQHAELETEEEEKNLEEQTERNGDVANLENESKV
AMPAR-TARP mod: GluA2-stargazin AMPA receptor complex modulation | O88602+P19491 | HEK293 GluA2+stargazin, membrane potential dye (FDSS), glutamate EC50; hits were called plate by plate, in both directions | calls only at 30 µM | hit rate 3.5% among 40,000 | AID 1259245;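 active means any of four per-well response measures lying three or more SD from its plate-wide compound average, in either direction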
Each line names hits and unclear results; the compound was inactive in the other large screens.

CCOc1ccc(-c2ccc(OCCNS(=O)(=O)c3ccccc3)nn2)cc1	none
O=C1CC(NC(=O)c2ccccc2Oc2ccccc2)CN1 (stereo not drawn)	AMPAR-TARP mod active (no result: GIRK2 activator)
Cn1c(=O)c2c(SCC(=O)N3CCCCCC3)ccnc2n(C)c1=O	none (no result: GIRK2 activator)
CCc1cccc(N2C(=O)N(CC(=O)NCc3ccc(OC)cc3)c3ccccc3S2(=O)=O)c1	none
Cc1cc(NC(=O)c2c(F)cccc2F)n(-c2nc(-c3ccccc3)cs2)n1	none (no result: AMPAR-TARP mod)
O=C1CC(c2nc3ccccc3n2Cc2ccc(F)cc2)CN1Cc1ccc(F)cc1 (stereo not drawn)	none (no result: GIRK2 activator)
COc1ccc(CCNC(=O)C(=O)Nc2ccc3c(c2)OCCO3)cc1	none
Cc1ccc(C(=O)Nc2ccc(C(=O)NCCNC(=O)c3ccccc3C)cc2)cc1	AMPAR-TARP mod active (no result: GIRK2 activator)
Cc1c(NC(=S)NC(=O)c2ccccc2Cl)c(=O)n(-c2ccccc2)n1C	none
O=C(CC(Sc1n[nH]c(-c2ccccc2)n1)c1ccccc1)NCCc1ccccc1 (stereo not drawn)	none (no result: GIRK2 activator)
Cn1c(=O)c2c(SCC(N)=O)ccnc2n(C)c1=O	AMPAR-TARP mod active (no result: GIRK2 activator)
Cn1cc(C(=O)N2CCCCCC2)cc(NC(=O)c2ccccc2Cl)c1=O	AMPAR-TARP mod active (no result: GIRK2 activator)
O=C(Cn1cnc(-c2cccs2)cc1=O)NCCOc1ccc(-c2ccco2)nn1	AMPAR-TARP mod active
COc1ccc(-n2nc3c(c2NC(=O)C(=O)N2CCCC2)CSC3)cc1	AMPAR-TARP mod active
CC(O)(CNC(=O)COc1ccc2ccccc2c1)c1ccccc1 (stereo not drawn)	none
Cc1onc(-c2ccccc2Cl)c1C(=O)N1CCN(Cc2nnnn2-c2ccc(F)c(F)c2)CC1	AMPAR-TARP mod active
O=[N+]([O-])c1ccc(NS(=O)(=O)c2ccc3ccccc3c2)cc1	AMPAR-TARP mod active (no result: GIRK2 activator)
CCCN(CCC)C(=O)Cn1c(C2CC(=O)N(Cc3ccc(F)cc3)C2)nc2ccccc21 (stereo not drawn)	none
COc1ccc(NC(=O)CSc2ncc(S(=O)(=O)c3ccc(Cl)s3)c(N)n2)cc1	none
COc1cc(/C=C/C(=O)c2ccc(O)cc2)cc(OC)c1OC	none (no result: GIRK2 activator)
O=C(CC1Nc2cccc3cccc(c23)NC1=O)Nc1cccc(C(F)(F)F)c1 (stereo not drawn)	AMPAR-TARP mod active (no result: GIRK2 activator)
COc1ccc2sc(=NC(=O)c3ccno3)n(CCSC)c2c1	AMPAR-TARP mod active
CSc1nn(CC(=O)Nc2ccc(Br)cc2)c(N)c1S(=O)(=O)c1ccc(C)cc1	none
CCc1cccc(C)c1NC(=O)Cn1cc(-c2ccccc2C)c(N2CCOCC2)n1	none (no result: AMPAR-TARP mod)
COc1cccc2sc(N(CCN(C)C)C(=O)c3cc(C)n(C)n3)nc12	AMPAR-TARP mod active
CS(=O)(=O)N1CCN(C(=O)C2CC(=O)c3ccccc32)CC1 (stereo not drawn)	none
CS(=O)(=O)Nc1ccc2c(c1)CCCN2S(=O)(=O)c1cccs1	none
O=C(Nc1sc2c(c1-c1nc3ccccc3s1)CCN(Cc1ccccc1)C2)c1cccs1	AMPAR-TARP mod active (no result: GIRK2 activator)
O=C(Nc1ccc(F)cc1)N1CCC2(CC1)NC(=O)N(Cc1ccc(Cl)cc1)C2=O	none (no result: AMPAR-TARP mod)
Cc1ccccc1CNC1CCN(c2ccc(C(=O)Nc3ccccc3)cn2)C1 (stereo not drawn)	none (no result: GIRK2 activator)
O=C(COc1ncccn1)N1CCN(c2ccc(Nc3ccccn3)nn2)CC1	AMPAR-TARP mod active
COc1ccc(-n2ccnc(SCC(=O)Nc3cc(Cl)ccc3OC)c2=O)cc1	none
CC(O)(CNC(=O)NCc1ccccc1)c1ccccc1 (stereo not drawn)	none (no result: AMPAR-TARP mod)
CCN(C1CCCCC1)S(=O)(=O)c1cc(C(C)C)c(C)cc1OC	AMPAR-TARP mod active (no result: GIRK2 activator)
CCOc1ccc(-n2nnnc2CN2CCN(C(=O)c3c(F)cccc3Cl)CC2)cc1	AMPAR-TARP mod active
CCOc1ccc(OCC)c(S(=O)(=O)NCCn2nc(-c3ccc(OC)cc3)ccc2=O)c1	AMPAR-TARP mod active (no result: GIRK2 activator)
O=C(c1ccc(Br)s1)N(CCN1CCOCC1)c1nc2ccccc2s1	none
COCc1c(C(=O)Nc2ccc(NC(C)=O)cc2)nnn1-c1cc(C)cc(C)c1	none
O=C(Nc1ccccc1[N+](=O)[O-])C1CCCN(c2ccc(-c3ccccc3)nn2)C1 (stereo not drawn)	AMPAR-TARP mod active
O=C(NCc1cccs1)C(=O)Nc1nccs1	none (no result: GIRK2 activator)
COc1ccccc1-c1nnc(NC(=O)Cc2ccc(SC)cc2)o1	none (no result: GIRK2 activator)
CCc1cnc2c(c1SCC(=O)N1CCN(c3ccccc3)CC1)c(=O)n(C)c(=O)n2C	none
COCCN1CCC(NC(=O)Cc2cccc(OC)c2)CC1	none
COc1ccc(OC)c(NC(=O)NCCNc2nc(C)cc(N3CCCCC3)n2)c1	none
COc1cccc(OCC(=O)NCC(C)(O)c2ccc(-c3ccccc3)cc2)c1 (stereo not drawn)	AMPAR-TARP mod active
CCN(CC)C(=O)CSc1ccnc2c1c(=O)n(C)c(=O)n2C	none
COC(=O)c1ccccc1NC(=O)CC1Nc2cccc3cccc(c23)NC1=O (stereo not drawn)	none (no result: GIRK2 activator)
COCCN1CCC(NC(=O)C2(c3ccccc3)CCOCC2)CC1	none
COc1ccc(CCNC(=O)Cn2nc(C(=O)Nc3ccccc3)ccc2=O)cc1	none
CC(C)(C)c1ccc(C(=O)Nc2ccc3c(c2)N(C(=O)C2CC2)CC3)cc1	none
O=C(NCCS(=O)(=O)N1CCN(Cc2ccccc2)CC1)c1ccc(F)c(F)c1	none
CCCc1ccc(S(=O)(=O)NCC2CCN(Cc3ccco3)CC2)cc1	AMPAR-TARP mod active
Cc1c(Cl)cccc1NC(=O)Cc1cc(-c2ccc(F)cc2)on1	none
COc1ccc(Nc2cc(C)nc(-n3cc([N+](=O)[O-])cn3)n2)cc1	none
Cc1ccc(Nc2cc(C)nc(N3CCN(C(=O)COc4ncccn4)CC3)n2)cc1	AMPAR-TARP mod active
COc1cccc(-c2csc(CN3CCN(C(=O)C4CC4)CC3)n2)c1	none
O=S(=O)(Nc1ccc(Br)cc1)N1CCCCCC1	AMPAR-TARP mod active (no result: GIRK2 activator)
COc1cccc(-c2ccc(=O)n(CCCC(=O)NCc3ccccc3Cl)n2)c1	none
Cn1c(=O)c2c(SCC(=O)NC(C)(C)C)ccnc2n(C)c1=O	none
O=C1c2ccccc2C(O)(Cc2ccccc2)N1C(c1ccccc1)c1ccccc1 (stereo not drawn)	AMPAR-TARP mod active (no result: GIRK2 activator)
Cc1cn(C)nc1C(=O)Nc1nc2ccc(S(C)(=O)=O)cc2s1	AMPAR-TARP mod active
COc1ccc(N2CCN(C(c3cccs3)C(C)NS(=O)(=O)c3ccc(F)cc3)CC2)cc1 (stereo not drawn)	none (no result: GIRK2 activator)
N#Cc1ccc(Cl)cc1NC(=O)C(=O)NCC1CCN(c2cnccn2)CC1	none
CCc1ccc(S(=O)(=O)NCC2CCN(C3CCCC3)CC2)s1	AMPAR-TARP mod active
CCOC(=O)CNC(=O)CSc1ccnc2c1c(=O)n(C)c(=O)n2C	none
CCCC(=O)Nc1ccc(O)c(C(=O)/C=C/c2ccc(C(=O)O)cc2)c1	none (no result: GIRK2 activator)
COc1cccc(N2CC(c3nc4ccccc4n3Cc3ccccc3)CC2=O)c1 (stereo not drawn)	none (no result: GIRK2 activator)
CCOC(=O)Cc1csc(NC(=O)Cc2csc(Nc3ccc(F)cc3)n2)n1	none
O=C(NCc1ccccc1)C(=O)c1cn(CC(=O)N2CCOCC2)c2ccccc12	none (no result: GIRK2 activator)
Cc1nn(C2CCS(=O)(=O)C2)c2nc(-c3cccs3)cc(C(=O)NC3CCCCCC3)c12 (stereo not drawn)	none
COc1ccc(S(=O)(=O)NCCc2ccc(N(C)C)cc2)cc1Cl	AMPAR-TARP mod active (no result: GIRK2 activator)
C=CCN1CC(c2nc3ccccc3n2Cc2ccc(C(C)C)cc2)CC1=O (stereo not drawn)	none (no result: GIRK2 activator)
CCCCn1c2c(c(=O)[nH]c1=O)C(c1ccco1)NC(=O)N2 (stereo not drawn)	none
COc1cc(-c2nnc(NC(=O)c3cc(C)n(C)n3)o2)cc(OC)c1OC	AMPAR-TARP mod active
Cc1ccc(NC(=O)COc2ccccc2)cc1N1CCCCC1=O	none
CCc1ccc(OCCOCC(O)CN2CCN(c3ccccc3F)CC2)cc1 (stereo not drawn)	none (no result: GIRK2 activator)
COc1cc(NC(=O)Nc2c(C)nc3ccc(C)cn3c2=O)cc(OC)c1	none
